Pf Dd2 inh = qHTS Primary assay for Inhibitors of Plasmodium falciparum Dd2 growth in vitro; P. falciparum Dd2 growth, SYBR Green, 72 h; Potency, µM (doses to about 28.9 µM), for the others: at the highest dose activity, negative = inhibition, usual class: inhibitors; actives 4.3% (n = 120,000); active = well fitted inhibition curve with a large enough effect;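 note: plate controls were DMSO vehicle for no effect and reference drug for full effect; nearly all actives have a fitted effect of over 65% in size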
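Readout: SYBR Green fluorescence, 485 nm excitation, 535 nm emission, after ~16 h lysis at 37C. Before that, Dd2-infected red cells (2.5% hematocrit) grew 72 h with compound, 29 uM top final concentration.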
Numbers without * were called inactive; i = inactive; ! = not active in a repeat; [ ] = another dose, or the depositor's remark. The entries come from a sample that favours hits as a whole. Potency is the fitted concentration of half-maximal effect.

SMILES	Pf Dd2 inh
Cc1noc(-c2ccc(C(C)(C)C)cc2)c1C(=O)NCc1ccc(F)cc1F	-7%
c1ccc(-c2nc(CC3CCCNC3)no2)nc1 (configuration not stated)	-14%
CCC(=O)N1CCc2cc(Br)cc(S(=O)(=O)NCCc3ccccc3Cl)c21	-22%
Cc1ccc(C2=NC3(CCN(C(=O)c4cccc(C)c4)CC3)ON2)cc1	-10%
COc1cccc(N2CCN(C(=O)CCc3conc3-c3ccccc3)CC2)c1	-12%
O=C(CN1Cc2nc(OCc3ccc(F)cc3)ccc2OCC1=O)N1CCCC1	i
O=C(c1ccc2c(Cl)c3c(nc2c1)CCCC3)N1CCN(c2ccccc2F)CC1	24%
COc1ccc(CN2CCC(N3CCCNC3=O)CC2)cc1	8%[44.1 µM]
O=C(Nc1cccc2ccccc12)O[C@@H]1CO[C@H]2[C@@H]1OC[C@@H]2n1nnnc1SC1CCCC1	i
Cn1cc(NC(=O)CN2CCC(N3CCCC(C(=O)N4CCCC4)C3)CC2)cn1 (configuration not stated)	-10%
COC(=O)[C@H]1CN(C(=O)NC(C)C)CCN1S(C)(=O)=O	-18%[44.1 µM]
CCCNC(=O)Cn1c(C)ccc(NS(=O)(=O)c2ccc(C)cc2)c1=O	i
Cn1cc(S(=O)(=O)N2CCCCCC2)cc1C(=O)NCc1ccc(F)cc1	-5%
COc1ccc2nc3n(c2c1)[C@@H](CNC(=O)c1ccc(F)cc1)COC3	i
CCc1ccc(C(=O)NC2CCN(c3cnn(C)c(=O)c3)CC2)cc1	-10%
CC1Oc2ccc(NC(=O)c3ccc([N+](=O)[O-])cc3)cc2CN(Cc2ccccc2F)C1=O (configuration not stated)	i
COc1ccc(CC(=O)N2C[C@@H](CO)[C@H](c3ccncc3)C2)cc1	12%
O=C1NCCCCCCN(C(=O)c2ccncc2)[C@H]2CCCC[C@@H]12	-10%
COc1ccc(Cl)cc1NC(=O)Cn1nc(C(F)(F)F)c2c1CCCC2	6%
O=C(Cn1cc(C(F)(F)F)ccc1=O)N1CCC2(CCCNC2=O)C1 (configuration not stated)	-11%
CCOC(=O)C1=C(C)N=C2SC=C(CC(=O)NCCc3cccs3)N2C1c1ccccc1F (configuration not stated)	-10%
Cc1ccc(C)c(N2CCN(C(=O)Cn3c(C)c4cnn(-c5ccccc5)c(=O)c4c3C)CC2)c1	i
O=C1CCC(CCC(=O)N2CCN(c3ccccc3F)CC2)(Cc2ccc3ccccc3c2)N1 (configuration not stated)	-14%
CCOc1ccc(C2c3cc(OCC)c(OCC)cc3CC(=O)N2c2ccc(C(=O)O)cc2)cc1OCC (configuration not stated)	61%
Cc1ccc(S(=O)(=O)c2cn(CC(=O)Nc3cccc(Cl)c3)c3ccccc3c2=O)cc1	i
SMILES	Pf Dd2 inh
CN1CC(=O)N(c2ccc([N+](=O)[O-])cc2)Cc2c1ncnc2N1CCOCC1	-9%
CCCc1cc(C(=O)N2CC(=O)N(CC(C)C)CC(OCc3ccccc3F)C2)n(C)n1 (configuration not stated)	-5%
CCN(CC)C(=O)CCc1nc(C2CCCN2C(=O)c2ccccc2)no1 (configuration not stated)	-15%
COc1cccc(CN2CCc3c(cc(C(=O)Nc4ccccc4)n3C)C2)c1	1.1µM*
CCn1ncc(N2CCC(NC(=O)CCC3CCCC3)CC2)cc1=O	-8%
COc1ccccc1N1CCN(C(=O)C2CCN(S(=O)(=O)c3cccc4nonc34)CC2)CC1	6%
O=C(NCc1ccc2nonc2c1)[C@@]12CNC[C@@H]1CN(C1CCCC1)C2	7.9µM*
Cc1ccc(C2Cn3nnc(C(=O)N4CCC(C(=O)NCc5cc(F)ccc5F)CC4)c3CO2)cc1 (configuration not stated)	17%
Cc1ccsc1C(=O)NCCc1noc(-c2ccccc2)n1	i
COCC(=O)N1CCOC[C@H](Oc2ccc(C(F)(F)F)cn2)C1	12%[44.1 µM]
N#Cc1ccc(CN2CCC3(C2)C(=O)Nc2ccccc23)cc1 (configuration not stated)	-10%
CCOc1ccccc1CN1CCc2nc(N(C)C)[nH]c(=O)c2CC1	i[5.79 µM]
COc1ccccc1-c1ccc(CN2CCCC(c3nc4ccc(C)cc4c(=O)[nH]3)C2)cc1 (configuration not stated)	7.9µM*!
CC(C)Cn1nc(C(=O)O)c2c1CCN(C(=O)CC(C)c1ccccc1)C2 (configuration not stated)	-5%
O=C(OCc1ccccc1)N1CCn2ncc(C(=O)N3CCOCC3)c2C1	10%
O=C(c1ccncc1)N1CCC(N2C(=O)C(OCC3CC3)C23CCOCC3)CC1 (configuration not stated)	20%
O=C(Nc1ccc([C@H]2OCC(=O)N(Cc3cccnc3)[C@@H]2CO)cc1)C1CCC1	i
CS(=O)(=O)N1CCC(OC2CCN(C(=O)Nc3ccccc3C(F)(F)F)CC2)CC1	-14%
Cc1cn(C)c(CC(=O)N2CCN(c3cccc(Cl)c3)CC2)c1C(=O)O	2%
COc1cc(Cl)ccc1-c1cccc(COc2cnc3c(ccn3CC(=O)O)c2)c1	i
CCNc1nc2c(c(=O)[nH]c(=O)n2C)n1CC(O)COc1ccc(Cl)cc1Cl (configuration not stated)	-13%
CN(Cc1ccccc1)Cc1cc(C[C@H]2CNCC[C@H]2CC(=O)N2CCOCC2)no1	-24%[44.1 µM]
CCN(CC)C(=O)N1CCCC(Cc2ncc(C)n2Cc2ccc(F)cc2)C1 (configuration not stated)	3.5µM*
O=C(NCc1nnnn1-c1ccccc1)C1CC2(CCNCC2)CN1 (configuration not stated)	0%
CCOc1cccc(-c2nc(C(=O)Nc3ccc(OC)cc3)cs2)c1	24%
SMILES	Pf Dd2 inh
Cc1c(C(=O)N2CCC(c3nc4ccccc4s3)CC2)oc2cc(Br)ccc12	-18%
Cc1cc(=O)n(CC(=O)Nc2ccccc2C)c(N2CCc3ccccc3C2)n1	-29%
CN(CC(O)COc1cccc(CNCCc2ccc(F)cc2)c1)C1CCCCC1 (configuration not stated)	4µM*
O=C(NCCc1cccnc1)c1ccc(-c2nnc3ccc(NC(=O)C4CCC4)cn23)cc1	0.4µM*
C[C@@H](NC(=O)N1CCOC[C@H]1c1ncc(-c2ccc(Cl)cc2)[nH]1)c1ccccc1	13µM*
C#CCNC(=O)c1onc(-c2ccc(Cl)cc2)c1[C@H](C)O	-19%[44.1 µM]
COCCN1CC(CNc2nc(CCN)nc3sc(C)c(C)c23)CC1=O (configuration not stated)	-1%
COc1ccc(CN2CCC3(CC2)NCc2ccccc2NC3=O)cc1	-20%
CC(C)c1ccc(-c2noc(SCC(=O)N3CCCCC3C)n2)cc1 (configuration not stated)	2.2µM*
CCN(CC)c1cc(C)c2cc(NC(=O)c3cccc(OC)c3)ccc2n1	i
Cc1cnc(C)c(-c2cc(O)c3c(c2)CN(C(=O)c2ccncn2)CCO3)n1	-14%
COc1ccc(CCN2CC(C(=O)NCCc3ccc(C)cc3)CC2=O)cc1OC (configuration not stated)	24%
Cc1ccc(C)c(S(=O)(=O)c2nnn3c2nc(N2CCN(C)CC2)c2sccc23)c1	8.9µM*
Cc1ccc(NC(=O)c2c(C)nc3sc(C(=O)Nc4ccc(F)cc4)c(N)c3c2-c2ccc(C)o2)c(C)c1	3.5µM*
CCCn1cc(S(=O)(=O)c2ccc(OC)cc2)c(=O)c2cc(F)c(N3CCCC(C)C3)cc21 (configuration not stated)	11µM*
O=C(NCc1ccc(F)cc1)C1CN(c2ccc(Cl)cc2)C(=O)N1 (configuration not stated)	15%
CS(=O)(=O)c1ncc(N(Cc2ccco2)Cc2ccco2)c(C(=O)Nc2ccccc2Br)n1	-19%
COc1ccc2cc1Nc1ccc(cc1)C[C@H](NCc1ccc(C)o1)C(=O)N(C)[C@@H](C(=O)NCc1ccccc1)C2	0.89µM*

Bioassay records (PubChem BioAssay)
